Experimental data as given in PubChem BioAssay AID1359 (The Scripps Research Institute Molecular Screening Center, 2008).
About 970 (0.44%) of roughly 220,000 compounds were called active. Rule as the data show it: active = activation above about 27%; inactive = the rest. What follows is part of a selection rich in actives, with near analogues and random picks from the rest.

These compounds were tested against Neuropeptide Y receptor type 2 (Homo sapiens) (UniProt P49146) (assay: NPY-Y2 potentiators or agonists, primary screen, cell-based (AID 1359;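 also: cells stimulated with NPY near EC25 plus isoproterenol at EC100; 0% = vehicle plus submaximal agonist and 100% = vehicle plus saturating agonist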)). Conditions: cells expressing NPY-Y2, potentiator/agonist read-out; at 3.6 µM; active compounds read high.
Neuropeptide Y receptor type 2 (Homo sapiens), sequence (P49146 whole entry, looked up): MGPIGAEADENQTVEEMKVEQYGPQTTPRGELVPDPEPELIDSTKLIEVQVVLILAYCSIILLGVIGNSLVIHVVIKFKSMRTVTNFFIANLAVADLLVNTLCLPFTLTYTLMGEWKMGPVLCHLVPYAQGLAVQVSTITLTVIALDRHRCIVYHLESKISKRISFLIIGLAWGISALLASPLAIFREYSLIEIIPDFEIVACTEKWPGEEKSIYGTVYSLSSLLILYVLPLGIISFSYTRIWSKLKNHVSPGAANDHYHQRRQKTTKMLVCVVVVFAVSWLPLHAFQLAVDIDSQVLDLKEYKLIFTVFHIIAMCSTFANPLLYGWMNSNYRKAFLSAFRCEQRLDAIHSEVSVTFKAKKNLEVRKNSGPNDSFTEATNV

activation, inactive:
COc1cc(NC(=O)c2cccnc2SC)cc(OC)c1 6.08%, COc1ccc2c(-c3ccccc3)cc(SCC(=O)N(C)C3CCS(=O)(=O)C3)nc2c1 (configuration not stated) 6.98%, COc1ccc(C(C[N+](=O)[O-])n2nc(C)cc2C)cc1 (configuration not stated) 12.3%, COC(=O)c1ccccc1NC(=O)c1ccccc1NS(C)(=O)=O -6.98%, O=C(NCC(O)c1ccc([N+](=O)[O-])cc1)C1CCCCC1 (configuration not stated) -6.08%, CCOC12CC(C)(C)CC(C)(CC3=C1C(=O)CC(C)(C)C3)C2 (configuration not stated) -1.87%, Cc1nn(-c2ccc([N+](=O)[O-])cc2)c(N)c1-c1ccccc1 8.55%, CN(CCO)Cc1csc2ccc(Br)cc12 -20.4%, COc1ccccc1OCCNC(=O)c1cc([N+](=O)[O-])cc([N+](=O)[O-])c1 -7.14%, COc1cc([N+](=O)[O-])ccc1NC(=S)N1CCN(c2ccccn2)CC1 -7.19%, COc1ccc2nc(NC(=O)c3ccc(Br)s3)sc2c1 11.8%, CCN(CC)CC(=O)c1c[nH]c2ccc(OC)cc12 0.4%, CSCC(=O)N1CCCC(C(=O)c2cc(F)ccc2F)C1 (configuration not stated) 0.81%, Cn1nc(C(C)(C)C)c(NC(=O)c2sccc2Cl)c1C(C)(C)C -3.45%, Cc1cc(C(=O)N/N=C/c2ccc(O)c([N+](=O)[O-])c2)c(C)n1-c1ccc(F)cc1 3.14%, O=C1CC(Sc2ncn[nH]2)C(=O)N1c1ccccc1 (configuration not stated) -10.2%, COc1ccc2c(c1)c1ncn(Cc3ccccn3)c(=O)c1n2C -3.5%, CN(C)CCNC(CC(=O)Nc1ccc(Cl)c(Cl)c1)C(=O)O (configuration not stated) 4.29%, COCCCNC(NC(=O)c1ccc(C)cc1)C(Cl)(Cl)Cl (configuration not stated) 15.8%, COc1ccc(C2c3c(C)nn(-c4ccccc4)c3NC(=O)N2c2ccccc2)cc1 (configuration not stated) 11.1%, Cc1ccc(Nc2nc(CSc3nnc(-c4ccncc4)n3-c3ccccc3C)cs2)cc1 2.6%, Cc1noc(COc2ccccc2OCc2onc(C)c2Cl)c1Cl 0.6%, O=C(NCCc1ccccn1)c1cc(-c2ccc(Cl)cc2)nc2ccccc12 -15.9%, C#CCOCCOCCOCCNc1nc(N2CCN(C(=O)C(Cc3ccc(O)cc3)n3cc(C(N)CC(C)C)nn3)CC2)nc(N2CCN(C(=O)C(Cc3ccc(O)cc3)n3cc(C(N)C(C)CC)nn3)CC2)n1 (configuration not stated) -7.8%, CN(C)CCCSc1ccccc1NC(=O)/C=C/c1ccccc1 -11.2%, C/C(=N/NC(=O)c1ccn(C)n1)c1ccncc1 9.5%, Oc1c(Br)cc(/C=N/NC(=S)NCC2CCCO2)cc1Br (configuration not stated) 5.85%, CC(C)OCCCNC(=S)N1CCC(C(=O)c2ccc3c(c2)OCCO3)CC1 -6.61%, O=C(CC(=O)Nc1ccc(Cl)c(Cl)c1)N/N=C/c1ccc(O)cc1 7.69%, O=C(N1CCCCC1)N1CCN(C(=O)N2CCCCC2)CC1 -11.1%, C=Cn1c(C(=O)O)ccc1-c1ccc(OC)cc1 -9.57%, COC(=O)CSc1nc2c(c(C3CC=CCC3)c1C#N)CCC2 (configuration not stated) -6.44%, CC(C)NC(=O)NNc1c(Cl)cncc1Cl -6.55%, Cc1ccccc1C(CC(=O)c1cccs1)C(C#N)C#N (configuration not stated) 4.09%, Cc1cccc(NC(=O)CN2C(=O)CNC2=O)c1 -5.86%, C=CCn1c(SCc2cccc(F)c2)nc2cc(C(=O)N3CCC(C(N)=O)CC3)ccc2c1=O 8.55%, Cc1c(S(=O)(=O)NCc2ccccc2)c(=O)n(C)c(=O)n1C -20.2%, CCOC(=O)N1CCN(C(=O)Cn2cnc3ccccc3c2=O)CC1 2.69%, CCS(=O)(=O)N1CCCC(C(=O)NCc2ccc(C)cc2)C1 (configuration not stated) 13%, Cc1ccc(CNC(=O)Cn2c(=O)c3sccc3n(Cc3cccc([N+](=O)[O-])c3)c2=O)cc1 5.29%, COc1ccccc1NC(=S)N1CCC(NC(=O)C23CC4CC(CC(C4)C2)C3)CC1 1.71%, O=C(Nc1nc2ccc([N+](=O)[O-])cc2s1)c1ccncc1 17.8%, CCOC(=O)CSc1nccc(N(C)C)c1C#N -3.41%, CCCCc1cc2c(s1)CCCC/C2=N/O 5.62%, Cc1ccc(S(=O)(=O)N2CCN(C(=O)COC(=O)c3c(C)noc3C)CC2)c(C)c1 -1.02%, CC(=O)NCC(O)c1ccc([N+](=O)[O-])cc1 (configuration not stated) 7.64%, COc1ccc(/C(C)=N/Nc2cc(C(F)(F)F)ccc2Cl)c(OC)c1 -10.5%, CCOC(=O)c1c(C)nn(-c2ncccc2NC(=O)CCC(=O)O)c1C 2.97%, O=[N+]([O-])c1ccc(N2CCN(CC(O)COc3ccccc3)CC2)cc1 (configuration not stated) -7.01%, O=C1CCCC(O)=C1N=Nc1ccc(S(=O)(=O)N2CCOCC2)cc1 4.38%, CC1CN(/C=C/C(=O)C(F)(F)F)CC(C)O1 (configuration not stated) -5.05%, CCCCOc1ccc(-c2ncc(C(=O)OCC)c(N)n2)cc1 -4.83%, CC(=O)N1C(=O)/C(=C2\SC(=S)N(NC(=O)c3ccc(O)cc3)C2=O)c2ccccc21 -3.06%, CN(C)c1ccc(CNC23CN4CN(CN(C4)C2)C3)cc1 8.96%, COc1ccc2[nH]c(=S)cc(C)c2c1 -28%, O=C(c1ccc2c(c1)OCO2)N1CCOCC1 7.94%, O=C(O)CCC(=O)Nc1nc2ccc([N+](=O)[O-])cc2s1 0.15%, O=C(Nc1ccc(N2CCOCC2)nc1)c1c(F)cccc1F -10.2%, O=S(=O)([N-]c1nc2ccccc2nc1-[n+]1ccc(Cc2ccccc2)cc1)c1ccc(Br)s1 -4%, NC(=O)C1(N2CCCCC2)CCN(C(=S)Nc2ccc(Cl)cc2)CC1 4.89%, OCCNCc1cccc(OCc2ccccc2Cl)c1 -2.33%, CC1(C)CC(=O)C(N=Nc2c(F)cccc2F)=C(O)C1 19.3%, O=C(NCCCN1CCN(Cc2ccccc2)CC1)C1CCN(S(=O)(=O)N2CCCC2)CC1 17.2%, Cc1ccc(-c2c[n+](=O)c3c(n2[O-])CCC3)cc1 -8.75%, CC(CO)NCC12CC3CC(CC(C3)C1)C2 (configuration not stated) 2.65%, CC(C)OP(=O)(OC(C)C)C(Nc1ccccc1)c1cccc([N+](=O)[O-])c1 (configuration not stated) -1.74%, CCCCCCCC1(C)NC(=O)N(CC(=O)Nc2cc(C)on2)C1=O (configuration not stated) 8.45%, CN(C)CCCN(C(=O)COc1ccccc1)c1nc2c(Cl)cccc2s1 -2.96%, CCNS(=O)(=O)c1ccc(NC(=O)Nc2cccc(C(F)(F)F)c2)cc1 24.5%, CCOC(=O)c1sc2nc(C)[nH]c(=O)c2c1C -3.44%, CCOC(=O)Cc1cc(=O)[nH]c(/N=C(\N)Nc2ccc(OC)cc2)n1 -5.89%, CC1CCc2sc(C(=O)N/N=C/C3CCCCC3)cc2C1 (configuration not stated) 4.14%, Cc1cccc(C)c1NC(=O)C(c1ccccc1)N1CC(=O)Nc2ccccc21 (configuration not stated) -1.44%, COc1ccc(OCc2cn3c(C)cc(C)nc3n2)cc1 1.94%, CCOC(=O)C1=C(N)N2C(=O)C(C)SC2=C(C(=O)OCC)C1c1cc(OC)c(OC)c(OC)c1 (configuration not stated) -1.02%, COc1ccc(Cc2n[nH]c(=S)n2NC(=O)Nc2ccc(C)cc2)cc1 7.41%, CC(O)CNCCOc1cccc(Oc2ccccc2)c1 (configuration not stated) -22.6%

activation, active:
Cc1cc(C)c(NC(=O)C[N+](C)(C)CC(O)COc2cccc3ccccc23)c(C)c1 (configuration not stated) 71.5%, CC(CCc1ccccc1)NCC(O)c1cccc([N+](=O)[O-])c1 (configuration not stated) 87.1%, NC(=O)C1(N2CCCCC2)CCN(C(=O)c2ccc(C#Cc3ccccc3)o2)CC1 66.2%, O=C(NC(Nc1nc2ccc([N+](=O)[O-])cc2s1)(C(F)(F)F)C(F)(F)F)c1ccccc1 61.7%, OC(COCC1COc2ccccc2O1)CN1CCN(c2ccc(F)cc2)CC1 (configuration not stated) 80.4%, COc1cccc2sc(N(CCCN(C)C)C(=O)C(c3ccccc3)c3ccccc3)nc12 95.6%, COc1ccc2nc(NC(=O)NC3CCCCC3)sc2c1 42.1%, O=C(NCc1ccccc1)c1ccc(S(=O)(=O)Nc2cccc(C(F)(F)F)c2)cc1 47.4%, O=C(CC(O)(C(F)(F)F)C(F)(F)F)Nc1ccc(Cl)c(Cl)c1 52.9%, C#CCOCCOCCOCCNc1nc(N2CCN(C(=O)[C@H](CCCCN)n3cc([C@@H](N)C(C)CC)nn3)CC2)nc(N2CCN(C(=O)[C@H](Cc3ccc(O)cc3)n3cc([C@@H](N)C(C)CC)nn3)CC2)n1 (some centres not stated) 104%, CCSc1nnc(NC(=O)c2ccc(C)cc2)s1 31.6%, COC(=O)c1ccc(NC(=O)Nc2ccc(C)cc2)cc1 99.2%, N/C(=N\S(=O)(=O)c1cc(C(F)(F)F)cc(C(F)(F)F)c1)c1cccs1 46%, Cc1noc(COc2ccccc2OCC(O)CNC(C)(C)C)n1 (configuration not stated) 102%, CCOC(=O)C(Sc1ncc(C#N)c(N)n1)C(C)C (configuration not stated) 41.9%
